Shown are actives, neighbours in structure and some others; about 3.5% of the full set was active somewhere.
BoNT F protease = inhibitors of Botulinum neurotoxin F light chain protease; 0.22% of 360,000 active; inhibition, % at 10 µM; Multiplex microsphere protease cleavage assay, flow cytometry; in the data active = inhibition above about 35%, passing the limit was not always enough; inconclusive = no clear call, values can overlap the other calls; also: plate controls were buffer without enzyme for full effect and enzyme alone for no effect
Anthrax LF inh2 = anthrax lethal factor protease inhibition. P15917. multiplex microsphere protease cleavage assay, LF. inhibition, % at 10 µM. 0.12% of 360,000 active; also: plate controls were buffer without enzyme for full effect and enzyme alone for no effect
Target sequence (P15917 whole entry, looked up): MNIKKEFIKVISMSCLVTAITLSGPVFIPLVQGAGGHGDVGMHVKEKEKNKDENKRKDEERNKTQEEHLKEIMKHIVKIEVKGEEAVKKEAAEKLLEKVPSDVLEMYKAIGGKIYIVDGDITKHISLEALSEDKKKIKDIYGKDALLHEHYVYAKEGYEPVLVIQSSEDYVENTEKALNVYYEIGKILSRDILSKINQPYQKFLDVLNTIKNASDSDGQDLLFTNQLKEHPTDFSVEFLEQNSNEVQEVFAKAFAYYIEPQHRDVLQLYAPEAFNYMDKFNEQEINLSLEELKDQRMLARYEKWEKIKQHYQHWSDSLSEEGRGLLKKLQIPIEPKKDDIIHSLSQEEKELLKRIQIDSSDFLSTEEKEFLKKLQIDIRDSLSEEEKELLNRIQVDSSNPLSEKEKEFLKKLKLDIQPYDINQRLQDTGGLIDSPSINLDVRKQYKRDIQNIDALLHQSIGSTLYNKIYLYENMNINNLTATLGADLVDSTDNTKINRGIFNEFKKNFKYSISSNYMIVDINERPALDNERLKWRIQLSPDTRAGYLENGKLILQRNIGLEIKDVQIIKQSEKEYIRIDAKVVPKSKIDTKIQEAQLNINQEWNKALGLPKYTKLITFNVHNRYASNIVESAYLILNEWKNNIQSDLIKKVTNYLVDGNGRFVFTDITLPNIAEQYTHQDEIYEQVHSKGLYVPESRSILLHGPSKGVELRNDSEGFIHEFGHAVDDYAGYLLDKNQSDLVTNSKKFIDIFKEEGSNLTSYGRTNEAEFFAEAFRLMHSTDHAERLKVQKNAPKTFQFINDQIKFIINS
Bead autofluor = flagged as autofluorescent in microsphere protease counterscreen; compound autofluorescence counterscreen, microsphere flow cytometry; active compounds read high; AID 624483; 3.1% of 360,000 active; fluorescence intensity (concentration not given with the values); in the data active = fluorescence intensity above about 16000; inconclusive = no clear call, values can overlap the other calls
BoNT A protease = blocks Botulinum neurotoxin A light chain protease | inhibition, % at 10 µM | 0.17% of 360,000 active | multiplex microsphere protease substrate cleavage, flow cytometry; also: plate controls were buffer without enzyme for full effect and enzyme alone for no effect
Numbers without * were called inactive; ? = inconclusive. Rule as the data show it, unless noted: active = inhibition above about 30%; inconclusive = no clear call, values can overlap the other calls; inactive = below that.

SMILES	BoNT F protease	Anthrax LF inh2	Bead autofluor	BoNT A protease
N#Cc1ccc(C2=NC(C(F)(F)F)(C(F)(F)F)c3c(n(Cc4ccco4)c(=O)[nH]c3=O)N2)cc1	-1	-2	23851*	-1
CC(=O)/C(=N/Nc1cccc(Cl)c1)N1CCOCC1	-12	1	3783	0
CC(=O)Nc1ccc(NC(=O)CCCCCN2C(=O)c3ccccc3C2=O)cc1	4	-6	18712*	4
CC(C(=O)NC1CC1)c1ncc(C(F)(F)F)cc1Cl (stereo not drawn)	-3	2	4164	-1
CCOc1ccc(NS(=O)(=O)N(C)C)cc1	7	-1	4032	1
CCOC(=O)C1=C(Nc2ccccc2)CC(C)(O)C(C(=O)OCC)C1c1ccc(Cl)cc1 (stereo not drawn)	3	1	4041	-1
COCCCN1C(=O)C(CC(=O)NCc2cccc3ccccc23)CC(C(=O)N(C(C)C)C(C)C)=C1C (stereo not drawn)	-1	-7	4242	0
CC1(C)CC(=O)C(C(C2=C(O)CC(C)(C)CC2=O)c2cccc(O)c2)C(=O)C1 (stereo not drawn)	-4	-2	20599*	?
CCC1(CC)Cc2ccccc2-c2nc(NCCO)[nH]c(=O)c21	7	-1	20997*	3
COc1cccc(-c2n[nH]c(=S)n2Cc2ccco2)c1OC	6	-6	20736*	6
COc1ccccc1N(CC(=O)NC1CCCC1)S(=O)(=O)c1cccc(C(F)(F)F)c1	-25	-3	7584	-5
O=C(O)CCN1C(=O)c2ccc(Oc3ccc4c(c3)C(=O)N(CCC(=O)O)C4=O)cc2C1=O	0	-2	19401*	0
c1ccc(Cn2c(CNc3nc4ccccc4n3CCN3CCOCC3)nc3ccccc32)cc1	-2	0	23712*	?
O=C(C1CCN(S(=O)(=O)c2cccs2)CC1)N1CCN(c2ccccc2)CC1	-2	-3	16746*	-1
S=C1NCCOCCOCCOCCNC(=S)N2CCOCCOCCN1CCOCCOCC2	2	-2	2574	0
CCCc1ccc(C(=O)/C=C/N(C)C)cc1	-4	-3	4384	0
CC(=O)CC(=O)Nc1ccc(C(N)=O)cc1	-2	-2	3528	0
COCCCN=CC1=C(O)CC(C)(C)CC1=O	-1	-3	23898*	?
O=C(Nn1c(O)c(C=C2N=c3ccccc3=N2)sc1=S)c1ccc(Cl)cc1	58*	70*	13151	?
CCC(=O)N1CCC1(C)C(=O)Nc1cccc2cccnc12 (stereo not drawn)	7	-6	3494	0
COc1ccc(N2CCN(S(=O)(=O)c3cccc(C(F)(F)F)c3)CC2)cc1	-4	-11	20076*	1
Cc1cc2c(s1)NC(=O)CN=C2c1cccs1	0	-1	19677*	?
CCCCOC(=O)c1ccc(NC(C)=O)cc1	-1	0	4890	-1
COc1ccc(OC)c(CNc2nc3ccccc3n2CCN2CCCCC2)c1	-6	-2	16368*	0
CCN(CC)c1ccc2cc(-c3nnc(-c4ccncc4)o3)c(=O)oc2c1	6	13	24761*	3
SMILES	BoNT F protease	Anthrax LF inh2	Bead autofluor	BoNT A protease
O=C(CC(O)CCc1ccccc1)c1ccc(O)cc1 (stereo not drawn)	-1	1	4848	0
CC(=O)c1c(C)[nH]c(C(=O)OCC(=O)N2c3ccccc3NC(=O)C2(C)C)c1C	-3	-1	2055	0
Oc1c(Cl)cc(Cl)cc1CNc1ccc(Br)cn1	-30	-7	3770	-1
Cc1ccc2nc(C3CCCCC3)c(CC(C)(C)C)n2c1	-10	-3	4288	-1
Cn1c(=O)c2c(nc(N3CCCCC3)n2CCSc2nc3ccccc3s2)n(C)c1=O	-4	0	16274*	0
CCc1cccc(N=c2c([N+](=O)[O-])nn(-c3ccc(Cl)cc3)n2O)c1	-1	-5	22799*	1
CCN(CC(O)Cn1c2ccccc2c2ccccc21)S(=O)(=O)c1ccc(F)cc1 (stereo not drawn)	-12	-7	10322	-1
Cc1ccc(CC2C(=O)N(C)C(=O)N(C)C2=O)s1	-4	-1	21258*	?
CCCCN(CCCNC(=O)c1c(C)cc(=O)oc1C)c1ccccc1	0	-3	22469*	-1
O=C(CN1C(=O)c2ccccc2C1=O)Nc1sc2c(c1C(=O)NCC1CCCO1)CCC2 (stereo not drawn)	-1	0	22614*	0
O=C(C1CCCN(Cc2cccc(F)c2)C1)N1CCCCC1 (stereo not drawn)	2	-1	16903*	0
CC(C)CNC(=O)C(=O)N/N=C/c1cccs1	-7	-1	18172*	-5
COc1ccc(CC(N)c2csc(NC(=O)C(c3ccccc3)c3ccccc3)n2)cc1 (stereo not drawn)	-15	-8	4072	0
COc1cc(-c2nn3c(Cc4ccccc4)nnc3s2)cc(OC)c1OC	3	-6	22616*	2
N#Cc1sc2nc(-c3cccs3)cc(-c3ccc(Cl)cc3)c2c1N	2	12	16199*	?
CCOC(=O)c1nnn(-c2nonc2-n2cccc2)c1-c1cccc([N+](=O)[O-])c1	-4	-2	3144	0
O=C(Nc1ccccc1Cl)C1CC(=O)N(c2ccccc2)C1 (stereo not drawn)	-10	-4	5301	0
CCOC(=O)NC1(C(F)(F)F)NC(=O)N(Cc2ccco2)C1=O (stereo not drawn)	0	2	16624*	?
Cc1c(C(=O)NCc2cccnc2)oc2c1C(=O)CC(C)(C)C2	8	0	21305*	7
Cc1ccc(S(=O)(=O)Nc2ccc(S(=O)(=O)Nc3nccs3)cc2)cc1C	-5	2	3831	1
Cc1nc(N2CCN(C(=O)c3ccco3)CC2)nc2c1C(=O)CC(C)C2 (stereo not drawn)	-4	0	5418	-1
CCOC(=O)CON1C(=O)c2ccccc2C1=O	-1	0	2568	-1
CCOC(=O)C1=C(C)Nc2ccccc2N=C1NC(=O)C1CCN(C(=O)c2ccccc2C)CC1	5	-6	3784	0
COc1ccccc1CNc1nc(NCc2ccccc2SC)c2sccc2n1	-2	-7	3936	0
O=C(CC(Nc1ccccc1)C(=O)O)c1ccccc1 (stereo not drawn)	42*	1	3527	1
SMILES	BoNT F protease	Anthrax LF inh2	Bead autofluor	BoNT A protease
CCC(CC)C(=O)Nc1cccc(S(=O)(=O)c2cccc(NC(=O)C(CC)CC)c2)c1	-1	-1	16846*	-1
CSc1ccc(/C=C(\C(=O)O)c2ccc(S(=O)(=O)N3CCCC3)s2)cc1	12	3	2994	0
COC(=O)c1ccc(N/C(C)=C/C(=O)c2ccc(C)o2)cc1	-1	-4	16289*	0
O=C(CCCCC(=O)NCCCc1ccccc1)NCCCc1ccccc1	?	-5	4073	-4
Cc1ccc(C(=O)c2cc3ccccc3o2)cc1[N+](=O)[O-]	0	-1	2619	1
Cc1ccccc1N(Cc1ccccc1F)S(C)(=O)=O	-1	0	23221*	1
COc1ccc(/C(CC2OC(=O)c3ccccc32)=N\NC(N)=O)cc1 (stereo not drawn)	-1	1	2648	0
O=C(Nc1ccc2c(c1)C(=O)N(c1ccccc1)C2=O)C1CCCO1 (stereo not drawn)	0	-5	21610*	?
O=C(CN(Cc1ccc(Br)cc1)S(=O)(=O)c1ccccc1)NCc1ccccn1	-8	-5	5995	0
